Source: PubChem BioAssay
HCMV antiviral = human cytomegalovirus inhibition. HFF cells, HCMV-luciferase reporter, 72 h; stronger effect = lower value. activity change, negative = inhibition, % at 57.5 µM. 410,000 tested, 4.5% active. AID 1259415; in the data active = activity change below about -60%; inconclusive = no clear call, values can overlap the other calls; inactive = above about -39%
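Two-dose cell screen: HFF monolayers treated with compounds and infected with luciferase-expressing HCMV at 1 PFU/cell, 72 h at 37C, then lysed for luciferase measurement.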
FMDV inh = antivirals against foot and mouth disease virus; FMDV antiviral cell-based qHTS; Potency, µM (series often up to 57.9 µM), most hits filed as inhibitors; 410,000 tested, 1.2% active; AID 1159524; calls by dose curve; tested in HEK293T cells; note: read-out not given here; nearly all actives have a fitted effect of over 45% in size
Lassa entry inh = Lassa virus entry inhibition | Lassa virus pseudotype entry inhibition, cell reporter | Potency, µM (series often up to 37.9 µM), hits mostly inhibitors | 300,000 tested, 1.2% active; calls by dose curve; tested in HEK293 cells; note: nearly all actives have a fitted effect of over 50% in size
Marburg entry inh = inhibitors of Marburg virus binding or cell entry; Marburg virus pseudotyped entry inhibition, cell reporter; Potency, µM (highest dose often 37.8 µM), actives largely listed as inhibitors; AID 540276; 300,000 tested, 1.8% active; calls by dose curve; tested in HEK293 cells
A number is an active result; i = inactive; ? = inconclusive; nt = no result given; ! = not confirmed by another sample. This is a sample that favours compounds with a hit; in the whole collection about 6.2% have one here.

SMILES	HCMV antiviral	FMDV inh	Lassa entry inh	Marburg entry inh
CC(C)C[C@@H](CN1CCCC1CN1C(=S)NC[C@@H]1Cc1ccc(O)cc1)N1C[C@H](Cc2ccc(O)cc2)N(CC2CCCCC2)C1=S (stereo not given in full)	-98.1	?	nt	nt
O=C(CN1C(=O)/C(=C/c2ccccc2F)Oc2ccccc21)N1CCN(c2ccccn2)CC1	i	i	i	?
Cc1cccc(Oc2cc(NC(=O)c3ccccc3)cc([N+](=O)[O-])c2)c1	-64	?	?	?
Cc1ccc(S(=O)(=O)Nc2cc(Cl)c(O)cc2C)cc1	-70	i	i	?
C=CCN1CC[C@]23c4c5ccc(O)c4O[C@H]2/C(=N/NC(=O)c2ccccc2)CC[C@@]3(O)[C@H]1C5	-63.7	?	?	0.0891µM!
C[n+]1cccc(/C=N/NC(=O)CC23CC4CC(CC(C4)C2)C3)c1	?	i	i	i
CC(=O)NC(=S)NNC(=O)CCc1ccccc1	i	i	nt	nt
CCN1CCN(c2ccc(NC(=O)CCc3c(C)nc4c(-c5ccc(F)cc5)c(C)nn4c3C)cc2)CC1	-60.2	i	nt	nt
CCN(CC)c1ccc(S(=O)(=O)N(CC)CC)cc1NC(=O)C1CCCC1	i	i	7.9µM	?
Cc1ccc(Sc2cc(C)nc(-c3ccccn3)n2)cc1	-76	i	?	i
COc1ccc(NC(=O)C2=C(C)Nc3nc(SCc4ccccc4)nn3C2c2cc(OC)ccc2OC)cc1 (stereo not given)	-81.8	i	?	nt
COC(=O)c1[nH]nc2c1C(=O)N(C1CCCCC1)C2=O	i	i	i	i
O=C(CCN1C(=O)C2C3C=CC(C3)C2C1=O)N1CCN(c2ccccc2Cl)CC1 (stereo not given)	i	i	i	i
Cc1nn(C)cc1CN1CCC(n2nccc2NC(=O)CCCc2ccccc2)CC1	i	i	i	i
CCn1c(C)c(C)c2cc(C(=O)N3CCc4ccccc4C3)ccc21	-85.0	i	nt	nt
Cc1ccc(C)c(CN2C(=O)c3ccccc3S(=O)c3ccc(C(=O)N4CCN(c5ccccn5)CC4)cc32)c1 (stereo not given)	-98	i	?	?
CC(=O)c1ccc(N2CCN(C(=O)C3CCN(S(=O)(=O)c4c(C)noc4/C=C/c4ccc(C)cc4)CC3)CC2)cc1	i	i	i	nt
CC(NNC(=S)N1CCN(c2ccccn2)CC1)c1nccc2ccccc12 (stereo not given)	-98	i	?	?
COc1ccc(-c2[nH]ncc2CN(C)CCCN2CCOCC2)cc1F	i	i	i	i
CC(CN1CCOCC1)OC(=O)COc1ccc(F)cc1 (stereo not given)	i	i	i	i
c1ccc(CNc2ncnc3c2oc2ccccc23)nc1	i	i	?	i
Cc1nc(NC(=S)NC(=O)c2cccs2)sc1C(=O)N(C)C	i	i	i	i
CCCCN1C(=O)/C(=C2/Sc3ccccc3N2C)S/C1=N\c1ncn[nH]1	-78	i	nt	nt
COc1ccc(Cl)cc1NC(=O)CCN1CCN(Cc2ccccc2)CC1	i	i	nt	nt
CCCc1nc(SCC(=O)N2CCN(c3ccccc3)CC2)c2c(=O)n(C)c(=O)n(C)c2n1	i	?	nt	nt
SMILES	HCMV antiviral	FMDV inh	Lassa entry inh	Marburg entry inh
COc1ccc2[nH]c(C)c(CCNC(=S)Nc3cc(C)cc(C)c3)c2c1	?	i	i	i
N#Cc1ccccc1/C=N/Nc1nc(-c2ccccc2)c2cc(Cl)ccc2n1	?	?	i	?
COc1ccccc1N1CCN(C(c2ccccc2)c2nnnn2CCc2ccccc2)CC1 (stereo not given)	?	i	?	?
CC(C)(C)NC(=O)Cn1c(SCC(=O)NC2CCCC2)nc2ccccc21	i	i	i	i
COc1ccc(-c2coc3cc4oc(=O)cc(C)c4cc23)cc1F	-63	i	?	?
Cc1ccccc1Cn1cc(NC(=O)c2cc3nc(-c4ccco4)cc(C(F)(F)F)n3n2)cn1	i	?	i	i
COc1c(N2C[C@@H]3CCCN[C@@H]3C2)c(F)cc2c(=O)c(C(=O)O)cn(C3CC3)c12	i	i	nt	nt
CCCCNc1cc(C)nc(NCc2ccccc2)n1	nt	?	11µM	11µM
COc1ccc(-c2csc(NC(=O)c3ccccc3F)n2)cc1	i	i	nt	nt
COc1ccc(-c2csc3nc(-c4ccc(F)cc4)oc(=O)c23)cc1	i	i	i	nt
Cc1cc(C(=O)N/N=C2\CCCC(=O)C2)c(C)n1-c1ccccc1	i	i	?	?
COc1cccc(NC(=O)CSc2nc(=O)n(Cc3ccncc3)c3c2CCCC3)c1	-84.6	i	i	i
O=C(Nc1ccc(N2CCN(C(=O)c3ccccc3)CC2)cc1)c1cccnc1	i	i	nt	?
CC(NC(=O)CCCCCNC(=O)N1CCn2c1nc1ccccc12)c1ccccc1 (stereo not given)	-73	i	nt	nt
CCN(CC)S(=O)(=O)c1ccc(NC(=O)c2ccc(N(C)S(C)(=O)=O)cc2)cc1	-67	4µM	?	i
Cc1ccc(C(=O)NC(=S)Nc2ccc(NC(=O)c3cccs3)cc2)cc1[N+](=O)[O-]	-78	?	i	i
CCOC(=O)/C(=C/c1ccc(OC(F)F)cc1)C1=Nn2c(nnc2-c2ccc(Cl)cc2)SC1	-98	13µM	?	?
COc1ccc(NC(=S)NC(=O)c2ccc3c(c2)OCCO3)cc1	i	i	i	?
CCOC(=O)C(C(=O)OCC)C(C(=O)OCC)N1CCOCC1 (stereo not given)	-105	32µM	i	?
O=[N+]([O-])c1ccc(O)c(/C=N/Nc2nn[nH]n2)c1	i	i	i	i
COc1ccc(C(C[N+](=O)[O-])c2c(C)[nH]c3ccccc23)cc1OC (stereo not given)	i	?	i	i
FC(F)(F)c1cc(CO[C@H]2CCCN[C@H]2c2ccccc2)cc(C(F)(F)F)c1	nt	i	nt	14.1µM
COc1cccc(/C=N/Nc2nc(Nc3ccc([N+](=O)[O-])cc3)nc(N3CCCC3)n2)c1O	?	i	?	2µM
COc1ccc(CCNc2ncnc3c2oc2ccccc23)cc1OC	-92	nt	?	?
O=C(CSc1nc2c([nH]c3ccccc32)c(=O)n1-c1ccccc1)Nc1ccccc1F	i	i	i	nt
SMILES	HCMV antiviral	FMDV inh	Lassa entry inh	Marburg entry inh
Cc1ccc(Cc2c(-c3cccc(Br)c3)nc3c4ccccc4ccn23)cc1	i	nt	nt	nt
Cc1csc(NC(=O)c2ccccc2O)n1	i	i	i	?
COc1ccccc1/C=C1\SC(=S)N(CCC(=O)NCCc2ccc(O)cc2)C1=O	-75	i	?	?
Cn1cc(CN(C(=O)Nc2ccccc2)C2CCCCC2)c2ccccc21	-105	i	?	i
OC(CN1CC=C(/C=C/c2ccc(Br)cc2)CC1)c1ccccc1 (stereo not given)	i	i	i	11µM
CSc1ccc(CNC(=O)c2ccc(NC(=O)c3nsc4ccccc34)cc2)cc1	-96	i	i	nt
N#Cc1cccc(NC(=O)CNc2cccc(S(=O)(=O)N3CCCCC3)c2)c1	?	35.5µM	i	?
C=CCn1c(=O)[nH]c2cc(C(=O)N3CCN(c4cccc(Cl)c4)CC3)ccc2c1=O	i	28µM	i	?
Cc1cccc(NC(=O)c2ccc([N+](=O)[O-])s2)n1	-78	i	nt	nt
Cc1ccc(C(=O)c2cc([N+](=O)[O-])ccc2N2CCCCC2)cc1	-85	i	?	?
CC(=O)c1c(CSc2ccccc2)oc2ccc(O)c(CN(C)C)c12	-69	i	?	?
Cc1cccn2c(=O)cc(COc3cccc(NC(=O)Nc4cccc(Cl)c4)c3)nc12	i	i	i	nt
O=C(N/N=C/c1ccc(OCc2ccccc2)cc1)c1cc[n+](Cc2ccccc2)cc1	i	i	i	?
CC(NC(=O)C(Cc1ccccc1)N1C(=O)C2C3CCC(C3)C2C1=O)c1ccccc1 (stereo not given)	-61	i	?	i
O=S(=O)(c1ccccc1)N1CCN(C(=S)Nc2ccccc2)CC1	i	i	nt	nt
